Among the data in the supplement of paper PMC6555819 are PBM binding z-score values, retold here.

The test system of the assay is VDR homodimer (NR concentration 270 nM). In words: PBM binding z-score (relative to random genomic background probes); higher = stronger binding; sequences stand for … in GC…GCGATTGACAGCGTAGAATGAAGG
Summed up:
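For binding z-scores, the reference was random background probes on custom Agilent 4×180K protein-binding microarrays. These arrays were incubated 1 h with ligand-free nuclear receptor dimers in PBS pH 7.4, 2% milk, 0.02% Triton X-100, 1 mM DTT, 0.2 mg/mL BSA and 0.4 mg/ml salmon testes DNA. Fluorescence was scanned after antibody detection of each partner (one per run) and regression-normalized.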
For the sequence TAGCCTAGGTCATTCAGGGGCCAGTATGGAAAGC, the PBM binding z-score was found to be 1.17. Consider CGAACTAGGTGACCAGGACAGTGAAGAGGTTGGA, for which the PBM binding z-score is -0.155. The figure for ACTTACGGGTCAACGAAGTTATAGCACGCGTATA is 0.948; for CAAACTAGGTCACGAGGTCAAAGTCCGCTTCCCG it is 4.9; for AGCTCTAGGTAAAAGTTCAGTGAATCCCGAGGAT it is 1.69.

The sequence CGAACTAGGTCAAAGGACACTGAAAGGCGACGTA had a PBM binding z-score of 0.852. For the sequence TAGCCTAGGTCATAGGCCAGTATACCACGCGAAC, the PBM binding z-score amounted to 0.651.

CGAACTAGGCCACCAGGACAGTGAAGAGGTTGGA had a PBM binding z-score of -0.183. As for ATATGTAGGTTAGGGTCATTCCGAAAGTAGGGAA, the figure is 3.59. As for CGTCCAAGGGCAATGCTAGGTCAGTGAAAGCATT, the figure is 0.429; as for AGAATGGGGTTAAGATCAGGGAAACAGAATACAT, 1.27; as for CCGAGTAGGTTACGAGGGGGCACTCAGTGCGAAT, 2.68. Sequence TTACCAAGGTAAAAGGTCGTTGATGCACGCCTTG yielded a PBM binding z-score of 1.44.

In turn, GCTTACGGGTCAAAGGTTATGGCATGAATAGAAT had a PBM binding z-score of 1.51. Turning to ACTCGGAGGACAAAGGTAAGAGCTACGCCAGTGA, the PBM binding z-score was -0.2. As for CAATCTAGGTCACAGAGGTCAAAGTCCGTGCGTA, the figure is 7.51; as for CGAACTAGGTCACCAGGACAGTGATGAGGTTGGA, 1.13.
